The values below come from publication PMC8384837, “Expanding the binding specificity for RNA recognition by a PUF domain”.

Test in all cases: yeast three-hybrid, YBZ-1, SC-Leu-His + 0.5 mM 3-AT, 4 days
What all share (conditions): tags: N-Gal4 AD-HA kept; label: inside an RPR1-promoter hybrid RNA with tandem MS2 sites; ssRNA

Assay [1] addresses PUM1 PUF domain R3-RTA (Homo sapiens, UniProt Q14671 828-1176, C935R;R936T;Q939A). Put shortly:
(§1)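 Repeat regions from input (SC-Leu) and selection (SC-Leu-His + 0.5 mM 3-AT) plates were PCR-amplified and Illumina-sequenced after four days of growth. The cells were strain YBZ-1 with a LexA–MS2 coat fusion and a HIS3 reporter, co-expressing Pumilio-1 PUF domain libraries and matching RNA elements from a centromeric plasmid. The interaction score is the log change in variant frequency from input to selection, taken in log2 with a pseudocount of 1 for absent variants.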

Assay [2] has as its target PUM1 PUF domain R8-LFN (Homo sapiens, UniProt Q14671 828-1176, N1122L;Y1123F;Q1126N). In short, it runs like this: as §1
Assay [3] concerns the target PUM1 PUF domain R4-RVF (Homo sapiens, UniProt Q14671 828-1176, N971R;H972V;Q975F). Put shortly: as §1
In assay [4] the target is PUM1 PUF domain R5-PRV (Homo sapiens, UniProt Q14671 828-1176, C1007P;Q1011V). Put shortly:
as §1

Assay [5] has as its target PUM1 PUF domain R3-LFN (Homo sapiens, UniProt Q14671 828-1176, C935L;R936F;Q939N). Put shortly: as §1

PUM1 PUF domain R8-LFN, sequence (Q14671 828-1176 N1122L/Y1123F/Q1126N): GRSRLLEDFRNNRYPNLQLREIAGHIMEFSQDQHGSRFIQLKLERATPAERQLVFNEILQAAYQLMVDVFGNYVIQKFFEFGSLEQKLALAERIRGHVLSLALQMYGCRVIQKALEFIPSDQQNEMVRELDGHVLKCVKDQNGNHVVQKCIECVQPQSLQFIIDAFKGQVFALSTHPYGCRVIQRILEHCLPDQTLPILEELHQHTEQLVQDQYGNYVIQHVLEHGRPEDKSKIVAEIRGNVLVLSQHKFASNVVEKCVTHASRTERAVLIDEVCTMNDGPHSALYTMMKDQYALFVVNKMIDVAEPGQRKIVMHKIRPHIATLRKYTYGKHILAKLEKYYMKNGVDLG
PUM1 PUF domain R3-LFN, sequence (Q14671 828-1176 C935L/R936F/Q939N): as the sequence (Q14671 828-1176 N1122L/Y1123F/Q1126N) above, with C108L, R109F, Q112N, L295N, F296Y, N299Q counted along it
PUM1 PUF domain R3-RTA, sequence (Q14671 828-1176 C935R/R936T/Q939A): as the sequence (Q14671 828-1176 N1122L/Y1123F/Q1126N) above, with C108R, R109T, Q112A, L295N, F296Y, N299Q counted along it
PUM1 PUF domain R5-PRV, sequence (Q14671 828-1176 C1007P/Q1011V): as the sequence (Q14671 828-1176 N1122L/Y1123F/Q1126N) above, with C180P, Q184V, L295N, F296Y, N299Q counted along it
PUM1 PUF domain R4-RVF, sequence (Q14671 828-1176 N971R/H972V/Q975F): as the sequence (Q14671 828-1176 N1122L/Y1123F/Q1126N) above, with N144R, H145V, Q148F, L295N, F296Y, N299Q counted along it

Take “GGCUAGAACUAGUGGAUCCCCCGGCGCCCGGCGGCUCGAGCCCGGGUAAGUGUAAUUAGUCUGCAUGCCGCCGGGCGCCAUGCCUGCAGGUCGACUCUAGAAAACAUG”: the binding signal in assay [1] is 3.27 log2 enrichment (interaction score).
Turning to “GGCUAGAACUAGUGGAUCCCCCGGCGCCCGGCGGCUCGAGCCCGGGUAAGUGUAAAUAGUCUGCAUGCCGCCGGGCGCCAUGCCUGCAGGUCGACUCUAGAAAACAUG”, the binding signal in assay [2] was 0.52 log2 enrichment (interaction score); in assay [3], 2.93 log2 enrichment (interaction score); in assay [4], 3.15 log2 enrichment (interaction score).
For the sequence “GGCUAGAACUAGUGGAUCCCCCGGCGCCCGGCGGCUCGAGCCCGGGUAAGCGUAAAUAGUCUGCAUGCCGCCGGGCGCCAUGCCUGCAGGUCGACUCUAGAAAACAUG”, the binding signal in assay [2] was 2.16 log2 enrichment (interaction score).
As for “GGCUAGAACUAGUGGAUCCCCCGGCGCCCGGCGGCUCGAGCCCGGGUAAGUGUAAGUAGUCUGCAUGCCGCCGGGCGCCAUGCCUGCAGGUCGACUCUAGAAAACAUG”, in assay [5], the binding signal was 5.99 log2 enrichment (interaction score).
